Growth data for 40 compounds are collected here from PubChem BioAssay (NCI).

This is part of a sample that, as a whole, favours compounds with a hit. Of some 83,000 tested, about 20% had one in any assay.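 The endpoint reported here, percent growth, reads 100 for growth as untreated, 0 for no net growth and -100 for all cells dead.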 A number with no mark means an inactive call. The source made the active and inactive calls.

The experiment has as its system OVCAR-3 ovarian. Description: NCI-60 one-dose screen, 48 h (100 = growth as untreated, 0 = no growth, -100 = all killed). To be noted: 10 µM unless noted. As to the method:
Growth inhibition of the OVCAR-3 human tumor cell line is measured as a screen for anti-cancer activity. Cells are grown in 96 well plates and exposed to the test compound for 48 hours. Compounds are tested at a single concentration, which is 10^-5 M for most compounds. The reported endpoint is percent growth (GI% or GIPRCNT), where numbers from 0 - 100% represent growth inhibition, and numbers from -100% - 0 represent cell death. For example, a value of 40 represents 60% growth inhibition. A value of 0 means no net growth occurred over the course of the experiment. A value of -40 indicates 40% of cells at the beginning of the experiment died by the end of the experiment. A value of -100 means all cells are dead at the end of the experiment.
NCI-60 Human Tumor Cell Lines Screen was performed using the standard one-dose NCI protocol, which is described in more detail at https://dtp.cancer.gov/discovery_development/nci-60/default.htm.
Compounds with GIPRCNT values below 10 were considered active. Activity score was based on GIPRCNT using the following formula: […]
Score is 0 for GIPRCNT values of 100 or above, 50 for GIPRCNT values of 0, and 100 for GIPRCNT values of -100.
On to `O=C(NCCOCCOCCNc1cccc2c1C(=O)N(C1CCCNC1=O)C2=O)c1cc2c(o1)C(=O)c1ccccc1C2=O` (stereo not given), for which the growth is -25% (active).
Consider `C=C1c2c(C)nn(-c3ccc(S(N)(=O)=O)cc3)c2N(C)C23CC1C1(C)c4c(C)nn(-c5ccc(S(N)(=O)=O)cc5)c4N(C)C(C)(CC12)C3` (stereo not given), for which the growth is 41.6%.
Consider `CC1=CC(=O)C(C(C)C)=CC1=Nc1cc(Br)c(O)c(Br)c1`, for which the growth is -9.25% (active).
The figure for `Nc1ccc(-c2cc3c(Nc4ccc(OCc5cccc(F)c5)c(Cl)c4)ncnc3s2)cc1` is 46.6%.
The figure for `COc1cc(-c2ncn(/C=C\c3nnco3)n2)cc(C(F)(F)F)c1` is -20.8% (active); for `COc1ccc(O)c(-c2cc(-c3ccccc3)c(C#N)c(=O)[nH]2)c1` it is 95.9%; for `c1ccc([P+](CCCc2n(Cc3ccc4ccccc4c3)c3ccccc3[n+]2Cc2ccc3ccccc3c2)(c2ccccc2)c2ccccc2)cc1` it is 75.8%.
With `O=C(NCc1cccnc1)c1cc(-c2csc3c(=O)cc(N4CCOCC4)oc23)cc2c1OCCO2` the figure was 34.7%; with `CNCCNc1nc2ccccc2c2c(=O)c3cc(F)ccc3oc12`, 69.3%; with `N=C(N)c1ccc(-c2ccc(-c3ccc(Cl)cc3Cl)o2)cc1`, -40.2% (active).
On to `CCN(CC)CCCNC(=O)c1ccc(N)cc1O`, for which the growth is 107%.
With `CCOc1ccc2nc(-c3cccc(OCC(=O)NC(C)C)c3)nc(Nc3ccc(-c4cn[nH]c4)cc3)c2c1`, the growth is -3.59% (active).
For `NC(=O)CC1(O)C=C(Br)C(=O)C(Br)=C1`, the growth was -9.94% (active).
With `Cc1nc(Nc2ccc(NC(=S)Nc3ccccc3)cc2)nc2nc(Nc3ccc(S(=O)(=O)O)cc3)[nH]c(=O)c12`, the growth is 139%.
Regarding `Cc1c2c(cn1Cc1ccccc1)CCc1cn(C)nc1-2`, the growth was 107%.
With `CCOC(=O)c1c(C)nc2c(c1N)/C(=C/c1ccc(OC)cc1)C(=O)N2Cc1ccc(F)cc1`, the growth was -91.4% (active).
Regarding `O=S(=O)(NCCNc1cc(-c2c(-c3cccc(O)c3)nc3sccn23)ccn1)c1ccc(Cl)cc1`, the growth was 64.2%.
The figure for `COc1ccc(/C=C2\COc3ccc(O)cc3C2=O)c(OC)c1` is 27%; for `O=C(/C=C/C12c3ccccc3C(c3ccccc31)C1C(=O)N(c3ccc(Cl)cc3)C(=O)C12)c1ccccn1` (stereo not given) it is -71.6% (active); for `Cc1[nH]c(-c2nc3ccccc3[nH]2)c(C)c1C(=O)N1CCOCC1` it is 103%.
With `C=CCOc1cccc(/C=C2\SC(=Nc3ccc(O)cc3)NC2=O)c1`, the growth is 6.17% (active).
With `O=C(O)C1C[C@](O)(c2ccc(F)cc2)[C@@H](c2ccc(F)cc2)O1` (stereo not given in full) the figure was 146%; with `CCCCOC(=O)c1ccc(NC(=O)C(C)N2CCOCC2)cc1` (stereo not given), 102%.
With `CNC(=O)NCC1OC(n2cnc3c(NC(=O)Nc4ccccc4)ncnc32)C2OC(C)(C)OC12` (stereo not given) the figure was 89%; with `O=S(=O)(Cc1ccccc1)c1nc2ccccc2s1`, 79.2%; with `CC(=[N-])N1CCC[C@@H](Nc2c3ccccc3nc3ccccc23)C1.[Cl][Pt].[NH-]CCC[NH-]`, 3.95% (active).
As for `CCOc1cc(C2C(Cl)C(=O)N2n2cnnc2)ccc1O` (stereo not given), the growth is 96.4%.
With `C[C@H]1[C@H]2C3=CC[C@@H]4[C@@]5(C)C/C(=C/c6ccncc6)C(=O)C(C)(C)[C@@H]5CC[C@@]4(C)[C@]3(C)CC[C@@]2(C(=O)N2CCN(C)CC2)CC[C@@H]1C`, the growth is 76.3%.
In the case of `CN(C)c1ccc(/C=C2\C=C(c3ccccc3)N(CCc3ccccc3)C2=O)cc1`, the growth was 62.3%.
Consider `COc1cc(-c2ccc(N=Nc3c(O)c(C(=O)Nc4ccccc4OC)cc4ccccc34)c(OC)c2)ccc1N=Nc1c(O)c(C(=O)Nc2ccccc2OC)cc2ccccc12`, for which the growth was 99.3%.
On to `CC(C)c1ccc(C(=O)OC(=O)c2ccc(C(C)C)cc2)cc1`, for which the growth was 106%.
As for `Cl.[Pt].[c-]1ccccc1-c1ccccn1.c1ccc(P(c2ccccc2)C([PH+](c2ccccc2)c2ccccc2)[PH+](c2ccccc2)c2ccccc2)cc1`, the growth is 11.6%.
On to `CCOC(=O)c1ccc(NC(=O)CCCN(CC)CC)cc1`, for which the growth is 105%.
For `C=C(C)C1CCC(=C)C2CCC3(C)OC12/C=C(/COC(C)=O)CCC3O` (stereo not given), the growth was 124%.
As for `COc1ccc(N=c2nc3sc4cc(Cl)ccc4n3c(N)c2C#N)cc1`, the growth is 114%.
For the compound `Cc1ccc(C)c2c1C(=O)OC2=O`, the growth was 115%.
Regarding `CN(C)c1ccc(-c2cc(-c3ccc(Nc4nc(Nc5ccccc5)nc(Nc5ccc(Cl)cc5)n4)cc3)nc(N)n2)cc1`, the growth is 49.5%.
With `C=C1C(=O)O[C@H]2[C@H]1CC/C(C(=O)NCCCCCCCCNC(=O)/C1=C/CC[C@@]3(C)O[C@H]3[C@H]3OC(=O)C(=C)[C@@H]3CC1)=C\CC[C@@]1(C)O[C@@H]21`, the growth was 33.1%.
Turning to `C=C1C(=O)O[C@H]2[C@H]1CC/C(COC(=O)/C=C/C(=O)NCc1ccc(Cn3c(=O)sn(-c4ccccc4)c3=O)cc1)=C\CC[C@@]1(C)O[C@@H]21`, the growth was -77.5% (active).
The figure for `Cc1cnc(Nc2ccc(N3CCN(C)CC3)cc2)nc1Nc1ccc(Cl)c(NS(=O)(=O)C(C)(C)C)c1` is 9.51% (active).
